In the library only some 2.6% were active in any assay of this set; here they are far more common.
IDE cell inh = human IDE inhibitors in live cells, primary screen, fluorescence polarization, HEK cells, FAbetaB substrate; FAbetaB cleavage; inhibition, % at 5.59 µM; hit rate 0.41% among 320,000;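 active = percent inhibition above the average of all tested compounds plus 3 SD, set per screening campaign, cut at about 16% in these data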;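 note: IDE supplied by intact live HEK cells; FP after avidin binding of uncleaved biotin substrate so inhibition keeps polarization high; 0% = DMSO wells and 100% = 60 µM reference IDE inhibitor Ii1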
Target sequence (P14735 whole entry, looked up): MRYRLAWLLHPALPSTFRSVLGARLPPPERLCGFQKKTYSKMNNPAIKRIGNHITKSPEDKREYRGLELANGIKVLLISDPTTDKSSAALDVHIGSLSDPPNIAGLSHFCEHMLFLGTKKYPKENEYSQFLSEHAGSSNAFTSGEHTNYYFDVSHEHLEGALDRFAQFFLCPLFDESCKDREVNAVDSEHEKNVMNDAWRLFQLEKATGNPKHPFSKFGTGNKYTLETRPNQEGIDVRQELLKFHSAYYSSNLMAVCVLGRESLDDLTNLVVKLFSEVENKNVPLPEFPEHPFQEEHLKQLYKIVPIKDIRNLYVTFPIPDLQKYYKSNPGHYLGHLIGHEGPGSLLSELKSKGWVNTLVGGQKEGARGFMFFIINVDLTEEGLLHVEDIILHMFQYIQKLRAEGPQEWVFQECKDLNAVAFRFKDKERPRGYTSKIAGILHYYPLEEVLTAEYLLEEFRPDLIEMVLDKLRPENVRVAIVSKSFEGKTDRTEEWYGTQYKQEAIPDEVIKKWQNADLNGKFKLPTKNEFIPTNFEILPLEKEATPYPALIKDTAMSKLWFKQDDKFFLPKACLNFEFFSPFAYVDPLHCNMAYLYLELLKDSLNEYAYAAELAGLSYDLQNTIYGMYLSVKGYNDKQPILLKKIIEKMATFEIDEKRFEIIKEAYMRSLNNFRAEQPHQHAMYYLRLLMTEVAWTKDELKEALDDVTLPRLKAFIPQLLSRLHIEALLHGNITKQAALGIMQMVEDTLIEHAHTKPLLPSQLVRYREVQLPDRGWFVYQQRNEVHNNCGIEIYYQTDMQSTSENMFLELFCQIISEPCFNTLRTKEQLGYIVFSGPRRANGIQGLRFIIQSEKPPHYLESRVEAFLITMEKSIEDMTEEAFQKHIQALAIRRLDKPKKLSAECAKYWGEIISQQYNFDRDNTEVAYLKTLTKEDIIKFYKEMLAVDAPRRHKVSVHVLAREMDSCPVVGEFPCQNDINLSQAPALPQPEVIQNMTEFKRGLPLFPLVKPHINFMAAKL
TPT1 inhibitor = Candida albicans TPT1 enzyme inhibitors, primary screen, biochemical, fluorescence polarization. tRNA 2'-phosphotransferase TPT1 (Candida albicans SC5314). recombinant caTPT1, FP RNA substrate dephosphorylation. inhibition, % at 5 µM. hit rate 0.81% among 300,000. AID 1962, 2009;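 active = inhibition above the mean of all tested compounds plus 3 SD, set per screening campaign, cut at about 24% in these data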;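 note: plate controls were DMSO alone for no effect and ferristatin control at 100 nM for full effect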
IDE cell activ = human IDE activators in live cells, primary screen, fluorescence polarization, HEK cells, FAbeta-B substrate; AID 493087, 2011; hit rate 0.073% among 340,000; FAbeta-B cleavage; 0% vehicle, 100% cell-free pure enzyme wells; activation, % at 5.96 µM; Insulin-degrading enzyme (Homo sapiens), P14735;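 active = activation above the mean of all tested compounds plus 3 SD, set per screening campaign, cut at about 17% in these data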
CRFBP-R2 block = antagonists of CRF-BP/CRF-R2 complex, primary screen, cell-based, HEK293, calcium dye fluorescence, uHTS; CRF-induced calcium fluorescence; inhibition, % at 11.8 µM; hit rate 0.59% among 350,000;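 active = inhibition of the ligand-induced calcium signal above about 50% at the single tested concentration, limit read from the data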
CRFR2-BP ag = agonists of CRF-BP/CRF-R2 complex, primary screen, cell-based, HEK293, calcium dye fluorescence, uHTS. calcium dye fluorescence (FLIPR); percent of saturating CRF peptide response. activation, % at 13.2 µM. hit rate 0.46% among 350,000;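 active = activation of at least 50%, plus an integration ratio under a set limit after plate pattern correction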;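 note: plate controls were neutral control wells without compound for no effect and CRF at EC100 for full effect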
Myeloid diff 2 = induction of myeloid progenitor differentiation, primary screen, cell-based, flow cytometry, MLPCN library; ER-HoxA9 myeloid progenitors, lysozyme-GFP differentiation; calls only at 10 µM; hit rate 1% among 360,000;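 active = normalized GFP-positive differentiation at or above the plate's own cutoff, the solvent-only control mean plus 3 SD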;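 note: cells exposed to compound for four days before flow analysis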
IDE inh confirm = human IDE inhibitors in live cells, confirmation, fluorescence polarization, HEK cells, FAbetaB substrate | FAbetaB cleavage | hit rate 51% among 1,200 | inhibition, % at 5.59 µM | shares compounds with IDE cell inh;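 active = mean inhibition across triplicate wells above the cutoff set by the earlier primary insulin-degrading enzyme screen, cut at about 16% in these data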;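 note: 0% = DMSO wells and 100% = 60 µM reference IDE inhibitor Ii1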
HEK cytotox = cytotoxicity in HEK cells, cytotoxicity control for IDE inhibitor project, cell-based, luminescence | hit rate 28% among 1,200 | shares compounds with IDE cell inh | inhibition, % at 5.59 µM | HEK293 cytotoxicity, ATP luminescence; in the data active = inhibition above about 22%;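 note: 0% = vehicle wells and 100% = reference cytotoxic drug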
Starred values were filed as active, the others as inactive; i = inactive; ? = inconclusive; · = not tested or not shown.

SMILES | IDE cell inh | TPT1 inhibitor | IDE cell activ | CRFBP-R2 block | CRFR2-BP ag | Myeloid diff 2 | IDE inh confirm | HEK cytotox
CC(=O)N/C(=C\c1ccccc1)C(=O)OCC(=O)NC(C)C12CC3CC(CC(C3)C1)C2 (stereo not given) | 17* | 0 | -1 | -42 | -3 | i | -5 | 15
Cc1cc(C)c2oc(C(=O)Nc3ccc(S(=O)(=O)Nc4nccs4)cc3)cc(=O)c2c1 | 22* | 2 | -18 | 12 | 2 | i | 14 | 4
O=C(NCc1ccc(F)cc1)c1[nH]c(C(F)(F)F)nc1-c1ccccc1 | · | · | · | · | · | i | · | ·
Cc1ccc(Nc2cnn(C34CC5CC(CC(CC(=O)O)(C5)C3)C4)c(=O)c2Cl)cc1C | 32* | 1 | -24 | 7 | 0 | i | 25* | 9
COc1ccccc1C(=O)NC(CCSC)C(=O)NC1CC1 (stereo not given) | -5 | · | 2 | 10 | -1 | i | · | ·
COc1ccc(N2C[C@H](CSC)[C@@H](CC(=O)Nc3ccc(Br)cc3)C2=O)cc1 | · | · | · | -8 | 2 | i | · | ·
Nc1ccccc1Sc1nc2ccccc2[nH]1 | 16* | 1 | -16 | -20 | 0 | i | 6 | 3
CC(C)CC(=O)NC(c1cccs1)c1ccc2cccnc2c1O (stereo not given) | 17* | 10 | -2 | 39 | 11 | ? | 8 | 106*
CCOC(=O)c1c(NC(=O)COC(=O)CNC(=O)c2ccco2)sc(C(C)=O)c1C | 17* | 0 | -7 | 13 | 0 | i | 9 | 6
Cc1nn(CC(=O)NC2(C#N)CCCCC2)c(C)c1[N+](=O)[O-] | -1 | · | 2 | 12 | 0 | i | · | ·
Cc1cccc(OCC(=O)NCC(=O)N/N=C/c2c(C)[nH]c3ccccc23)c1 | 16* | 0 | 0 | 5 | 0 | i | 0 | 17
CC(=O)Nc1ccc(N2C(=O)c3cccc4c(O)ccc(c34)C2=O)cc1 | 95* | -21 | -30 | -168 | 201* | i | 26* | 3
COc1ccc(NC(=O)c2cccc(-n3c(C)ccc3C)c2)c(OC)c1 | 5 | 16 | -7 | 22 | -2 | i | · | ·
O=C(CSc1ccc(-c2ccccc2)nn1)N1CCN(c2ccccc2)CC1 | 2 | -3 | -1 | 2 | -1 | i | · | ·
COc1cccc(Cl)c1NC(=O)N1CCN(c2cc(C)nc3ccccc23)CC1 | 28* | 0 | -33 | 13 | -4 | i | 22* | 23*
NC(=O)CSc1nc2ccccc2c(=O)n1-c1ccccc1 | -4 | 3 | 5 | -2 | -3 | i | · | ·
COc1ccc(Nc2ncccc2C(=O)NCc2ccccc2)cc1 | 1 | -1 | -4 | -51 | -3 | i | · | ·
COc1cc(/C=C2\C(=O)N(C)C(=S)N2C)ccc1O | 19* | 9 | -8 | -12 | -1 | i | 31* | 12
COc1ccc2[nH]c3c(NCc4ccco4)ncnc3c2c1 | 38* | 2 | · | -8 | 0 | · | 18* | 15
COc1cc(/C=C2/SC(=S)N(CC(=O)O)C2=O)ccc1OC(=O)c1ccco1 | 26* | 5 | -19 | 1 | -1 | i | 90* | 9
COc1ccc(CCN(C)C(=O)Cn2c(=O)oc3ccccc32)cc1OC | 0 | -1 | 2 | 4 | 0 | i | · | ·
Cc1oc(-c2ccccc2F)nc1CS(=O)(=O)CC(=O)NC1CCCC1 | -8 | -4 | 1 | -11 | -4 | i | · | ·
c1ccc(CCCCNCC2COc3ccccc3O2)cc1 (stereo not given) | -6 | 8 | -1 | -4 | 0 | i | · | ·
CC1CCN(c2ccc3c(c2)S(=O)(=O)c2cccc(C(=O)O)c2C3=O)CC1 | 32* | · | -32 | 1 | 8 | i | 48* | 5
COc1ccc(C2C=C(Nc3ccccc3)C(=O)N2c2ccccc2)cc1OC (stereo not given) | 17* | 9 | 0 | 44 | 1 | i | -1 | 23*
SMILES | IDE cell inh | TPT1 inhibitor | IDE cell activ | CRFBP-R2 block | CRFR2-BP ag | Myeloid diff 2 | IDE inh confirm | HEK cytotox
CNc1cncc(-c2ccc(F)cc2F)n1 | · | · | · | · | · | i | · | ·
CCn1c(C(=O)O)c(S(=O)(=O)c2ccc(Cl)cc2)c2ccccc21 | · | · | 1 | 18 | 2 | i | · | ·
C/C(=N/NC(=O)CN1CCN(Cc2ccccc2Cl)CC1)c1ccncc1 | 24* | 1 | -22 | 1 | -1 | i | 15 | 7
Cn1ncc2c(Nc3ccc4ccccc4c3)ncnc21 | 32* | -3 | -58 | -3 | -1 | i | 4 | 10
COc1ccc(OC)c2c1C(=O)C(Cl)=C(Cl)C2=O | 22* | -3 | -102 | 29 | 0 | ? | 18* | 125*
C[C@@H]1CN([C@H](C)CO)C(=O)CCCn2cc(nn2)CO[C@H]1CN(C)C(=O)c1ccc2ccn(C)c2c1 | · | · | · | · | · | i | · | ·
CC(Cc1n[nH]c(=S)n1N)c1ccccc1 (stereo not given) | 7 | -4 | -3 | -4 | 0 | i | · | ·
Fc1ccc2[nH]c3c(NCc4ccccc4)ncnc3c2c1 | 88* | -1 | -24 | 13 | 18 | i | 67* | 59*
CCc1nc(SCC(=O)c2ccccc2)c2c(=O)n(C)c(=O)n(C)c2n1 | 5 | 3 | -1 | 1 | 1 | i | · | ·
CCc1ccc(C(=O)/C=C2\Sc3ccccc3NC2=O)cc1 | 18* | -2 | -2 | -15 | -6 | i | 2 | 9
O=C(NN=Cc1c(O)ccc2ccccc12)c1ccc2c(c1)OCO2 | 30* | · | -35 | -16 | 7 | i | 54* | 112*
CCCCC(=O)NC(c1ccc(Cl)cc1)c1ccc2cccnc2c1O (stereo not given) | 19* | 0 | -6 | 35 | -2 | i | 4 | 99*
CCCCc1cc(=O)oc2c(C)c(OCC(=O)N3C[C@H]4C[C@@H](C3)c3cccc(=O)n3C4)ccc12 | 23* | -1 | -21 | -16 | 1 | i | 7 | 15
COc1cccc2sc(Nc3nc(-c4ccncc4)cs3)nc12 | 17* | 4 | -8 | -12 | -2 | · | 4 | 61*
COc1ccc(C2=NN(C(=O)c3ccccc3)C(c3ccc(OC)c(OC)c3)C2)c(O)c1 (stereo not given) | · | · | 1 | 1 | 4 | i | · | ·

Assay outcomes from PubChem.
